# PubChem BioAssay AID588855 (National Center for Advancing Translational Sciences (NCATS), 2011)
# Among all 410,000 compounds or so, about 5,000 (1.2%) were called active. Inconclusive results (about 13%) are left out. The call rests on the fitted dose curve; in most records, active means well fitted inhibition curve with a large enough effect; inconclusive means small, poorly fitted or top-dose-only effect; inactive means no such curve, though single readings can be large or run the other way. Shown is part of a subset that was picked to be rich in actives.
# Assay: qHTS for Inhibitors of TGF-b; further: nearly all actives have a fitted effect of over 65% in size
# Conditions: HepG2 CAGA-GFP TGF-b/SMAD3 reporter, GFP fluorescence, 18 h, TGF-beta stimulated, 500 pg/mL final; series mostly up to 46.1 µM; activity, negative = inhibition: at the top concentration
# Source text: TGF-b is a main component in the TGF-b signaling pathway which plays diverse roles in cellular and development pathways. TGF-b is the mediated by the transcription factors Smads. Although the Smad-dependent pathway is the primary canonical TGF-b signaling node, TGF-b1 can also activate alternative signaling pathways, including those involving MAPK (ERK, JNK and p38). This interaction may mediate or enhance Smad-dependent responses, or can exert Smad-independent effects. The complexity of this signaling cascade allows the TGF-b superfamily to perform unique, overlapping or redundant functions. We believe that targeting the TGF-beta pathway at the Smad-transcription factor level may eliminate the consequences of disrupting the entire pathway and offer specificity without affecting other signaling pathways. Smad3 is the primary transducer of TGF-b's signals and Smad3 regulates many functions attributed to TGF-b signaling. We hypothesize that Smad3 inhibitors will selectively eliminate Smad3-specific TGF-beta signals without undesired off-target effects. We aim to identify Smad3-small molecule antagonists using a quantitative high throughput screening (qHTS) approach.
# A high-throughput assay was developed to screen the NIH Molecular Libraries Small Molecule Repository (MLSMR). This is a cell based assay, where TGF-b is tagged with GFP. A counterscreen is run that looks at cytotoxicity (please see summary AID).
# MH087449NIH Chemical Genomics Center [NCGC]
# NIH Molecular Libraries Probe Centers Network [MLPCN]
# Assay Submitter (PI): Sushil Rane, National Institute of […]
# Suspensions of trypsinized HEPG2 CAGA-GFP cells were dispensed into white, tissue culture-treated, solid 1536-well plates at 5uL/well (1000 cells/well final concentration) in DMEM medium supplemented with 1% FBS. Plates were incubated at 37 degrees C for 2 hours, after which 23 nL of compounds or DMSO were delivered to each well using a pin tool. One uL of recombinant TGF-beta in DMEM (1% FBS) was then dispensed (500 pg/mL final concentration), and plates were incubated at 37 degrees C for 18 hours. The plates were measured on an Acumen eX3 Explorer plate reader for GFP fluorescence (ex488/em500-530). GFP values were calculated by determining the mean GFP fluorescence of individual cells, and compiling these values for each well to determine a total well GFP signal. The %Activity was determined from the corrected fluorescence values. A titration of the known TGF-B inhibitor SB431542 was included to monitor plate performance, while unstimulated HEPG2 (-TGF-B) control wells were used to normalize %Activity of identified inhibitors; unstimulated wells corresponded to 100%Activity (full inhibition), while stimulated cell controls (+DMSO) were used to normalize 0%Activity (no inhibition).
# Concentration-response curves were fitted to the signals arising from the resulting fluorescence. The concentration-effect curves were then classified based on curve quality (r2), response magnitude and degree of measured activity, and compounds were subsequently categorized based on their curve class.
# Potency means the concentration at half of the fitted maximal effect.
SMILES,"activity, negative = inhibition",Potency
O=C1CCCC2=C1C(c1cccs1)CC(=O)N2c1ccc(F)cc1 (stereo not given),16.1% (inactive),
NC1=CC(=O)C(=O)c2cccnc21,,7.94 µM (active)
Cc1ccc(C(C)C)c(OCCSc2nc3ccccc3n2CC(=O)O)c1,-8.84% (inactive),
OCCCNc1nccc(-c2cc(Nc3cccc(Cl)c3)ncn2)n1,,0.447 µM (active)
COc1ccc(Cl)cc1S(=O)(=O)N1CCC(c2ccncc2)CC1,-14.5% (inactive),
O=C(O)C1CCN(c2ccc([N+](=O)[O-])cc2[N+](=O)[O-])CC1,34.7% (inactive),
CCCN(CCC)CCNC(=O)c1cc2c(C)nc3ccccc3c2o1,-30.9% (inactive),
Cc1cccc(NC(=O)c2ccc3nc(C(C)C)oc3c2)c1C,7.16% (inactive),
CCOC(=O)c1c(C)[nH]c2c1-c1ccccc1C(=O)C2=O,,1.26 µM (active)
COc1cn(CC(=O)Nc2cccc(C)c2C)c(CN2CCCCC2)cc1=O,26.1% (inactive),
CCOC(=O)CNC(=O)/C(=C\c1ccc(F)cc1)NC(=O)c1ccccc1,5.26% (inactive),
COc1ccccc1NC(=O)c1cc(S(=O)(=O)NCCc2ccccc2)ccc1F,0% (inactive),
CCn1c(=O)cc(OCC(=O)Nc2cc(Cl)c(OC)cc2OC)c2ccccc21,-0.391% (inactive),
COc1cc(NC(=O)c2[nH]cnc2C(N)=O)cc(C(=O)Nc2cccc(C(F)(F)F)c2)c1,,4.47 µM (active)
Cc1ccc2sc(N(CCN(C)C)C(=O)/C=C/c3cccs3)nc2c1C,-2.22% (inactive),
O=S1(=O)CC(N2CCC(Cc3ccccc3)CC2)CN1Cc1ccccc1 (stereo not given),-44.1% (inactive),
O=C(Nc1ccc(Cl)cc1)c1cnn2c1NC(=C1CC1)C=C2C(F)F,6.09% (inactive),
CC1CC2=C(CC1/C=N/NC(N)=S)C(C)(C)CCC2 (stereo not given),,10 µM (active)
Cc1onc(C(=O)NN)c1C(=O)N1CCN(C(c2ccccc2)c2ccccc2)CC1,3.15% (inactive),
Cn1c(=O)n(C)c2cc(C(=O)Nc3ccc(Br)cc3)ccc21,-1.4% (inactive),
CCOC(=O)C1CCN(c2nc3c(S(=O)(=O)c4ccc(CC)cc4)nnn3c3ccc(Cl)cc23)CC1,0.965% (inactive),
COc1ccc(Cl)cc1NC(=O)C(C)Sc1nc2c(c(=O)[nH]1)CCCC2 (stereo not given),2.67% (inactive),
CCOC(=O)c1ccc(NC(=O)CC2C(=O)N(c3ccccc3)C(=O)N2Cc2cccs2)cc1 (stereo not given),-2.46% (inactive),
NC1=NC[C@@H](Cc2ccc(O)cc2)N1CC1CCCCC1,-30.5% (inactive),
Cc1ccc(-c2nnc3ccc(SCC(N)=O)nn23)cc1,0.378% (inactive),

SMILES,"activity, negative = inhibition",Potency
Cc1ccc(NC(=O)CSc2nc3ccccc3c3nc(CCn4cncc4C)nn23)cc1F,50.7% (inactive),
CCCN(CCC)CCCNC(=O)Cn1cc2c(n1)-c1c(oc(C(=O)N3CCCC3)c1C)CC2,-28.1% (inactive),
CCC(=O)N1N=C(c2ccc(OC)cc2)CC1c1cn(-c2ccccc2)nc1-c1cccs1 (stereo not given),2.04% (inactive),
COc1ccccc1C1C(C(=O)N2CCCCC2)=C(C)Nc2nc3ccccc3n21 (stereo not given),-3.85% (inactive),
COc1ccccc1CNS(=O)(=O)c1ccc2c(c1)NC(=O)CS2,-3.83% (inactive),
O=C(NCCCN1CCOCC1)c1ccc2c(c1)N(Cc1cccc(F)c1)C(=O)c1ccccc1S2,,11.2 µM (active)
Cc1cccc(N2C(=O)N3[C@H](c4ccc(F)cc4)[C@@H]4C(=O)N(C5CCCCC5)C(=O)[C@@H]4[C@]3(Cc3ccccc3)C2=O)c1,17.6% (inactive),
CCOC(=O)c1ccc(NC(=O)c2c(NCc3cccs3)sc3c2CCCC3)cc1,-35.9% (inactive),
CSc1nc(=O)c2c(n1C)NC(=O)CC2c1ccccc1OC(C)C (stereo not given),-2.01% (inactive),
COc1cccc(C(=O)CC(=O)C(=O)Nc2ccc([N+](=O)[O-])cc2C)c1,-5.79% (inactive),
Fc1ccc(-c2nc(Nc3cccc(Cl)c3)nc3c2COc2ccccc2-3)cc1,-2.73% (inactive),
COc1cc(/C=C2\Oc3ccc(C#Cc4ccc(O)cc4)cc3C2=O)cc(OC)c1,,7.08 µM (active)
COc1cc(NC(=O)c2nc3ccccc3nc2C)cc(OC)c1OC,25.6% (inactive),
CC1CCCCC1NC(=O)/C(C#N)=C/C=C/c1ccccc1[N+](=O)[O-] (stereo not given),,20 µM (active)
Cc1ccc([N+](=O)[O-])cc1S(=O)(=O)N1CCCN(C)CC1,-1.45% (inactive),
Cc1ccccc1C(=O)Nc1nnc(S(=O)(=O)N(C)c2ccc(Cl)cc2)s1,,8.91 µM (active)
CC1(C(=O)Nc2cccc3c2CCCC3)CCN1C(=O)C1(c2ccccc2)CC1 (stereo not given),-2.26% (inactive),
COCCNC(=O)c1ccc2c(c1)N=C(C)c1cc(C)ccc1S2,,2 µM (active)
O=C(Nc1ccccc1C(F)(F)F)c1nc(S(=O)(=O)Cc2ccccc2F)ncc1Cl,,3.16 µM (active)
COc1cc(OC)c(NC(=O)Cc2ccc(-n3c(C)nc4cccnc43)cc2)cc1Cl,0% (inactive),
COc1ccccc1NC(=O)c1oc2ccccc2c1NC(=O)COc1ccccc1OC,6.75% (inactive),
CS/C(=C\C(=O)c1ccco1)Nc1ccccc1Cl,-18.8% (inactive),
Cc1nc(/N=C(\N)NC(=O)NC2CCCCC2)nc2ccccc12,,12.6 µM (active)
O=S(=O)(c1ccccc1)N1CCc2ccccc21,-0.156% (inactive),
CN1c2ccc(Cl)cc2-c2nc(SCC(=O)Nc3cc(F)ccc3F)ncc2S1(=O)=O,8.76% (inactive),

SMILES,"activity, negative = inhibition",Potency
Cc1cc(C)nc(S/C=C/C(=O)c2ccccc2)n1,,3.16 µM (active)
Cn1c(=O)c2sccc2n2c(CCC(=O)NCc3ccccc3Cl)nnc12,8.53% (inactive),
O=C(Nc1ccc([N+](=O)[O-])cc1)c1cnn2c1NC(=C1CC1)C=C2C(F)F,5.24% (inactive),
Cc1cc(C)c(/C=C/c2onc(C)c2S(=O)(=O)N2CCC(C(=O)Nc3ccc(Cl)cc3C)CC2)c(C)c1,-0.14% (inactive),
Cc1ccc(S(=O)(=O)N2[C@@H](c3cccc(Cl)c3)C(C(=O)O)=CC[C@H]2c2ccc(Cl)c(Cl)c2)cc1,,15.8 µM (active)
CC(=O)c1cccc(NC(=S)N2CCCC2)c1,1.35% (inactive),
COc1ccc(NC(=O)C(=O)NCc2ccco2)cc1,4.07% (inactive),
CCOC(=O)c1c(NC(=O)c2ccc(S(=O)(=O)N3CCCC(C)C3)cc2)sc2c1CCN(C(C)C)C2 (stereo not given),-0.37% (inactive),
Cc1ccc(NC(=O)CCNC(=O)c2ccc([N+](=O)[O-])cc2)cc1S(=O)(=O)N1CCOCC1,1.06% (inactive),
N=C1C(c2nc3ccccc3[nH]2)=C(O)CN1NC(=O)c1c[nH]c2ccccc12,8.9% (inactive),
Cc1nnc(SCC(=O)NCc2ccccc2Cl)c2nn(-c3ccccc3)c(C)c12,-6.97% (inactive),
COc1c(Cl)cc(C(=O)N(Cc2ccccc2F)C2CCS(=O)(=O)C2)cc1Cl (stereo not given),-28.9% (inactive),
O=C(Nc1nc2ccc(F)cc2s1)c1nc(SCc2ccccc2F)ncc1Cl,-1.74% (inactive),
COc1ccc(CS(=O)/C(Cl)=C(/Cl)C(=O)Nc2ccc(OC)nc2)cc1 (stereo not given),,3.16 µM (active)
COc1cccc(CNC(=O)c2cccnc2Sc2ccc(Cl)cc2)c1,0% (inactive),
O=C1[C@H]2[C@@H](c3ccc(Cl)cc3)N3C(=O)N(c4cccc(F)c4)C(=O)[C@@]3(Cc3ccccc3)[C@H]2C(=O)N1C1CCCCC1,-18.1% (inactive),
COC(=O)COc1cccc2c(=O)n(CC(=O)NCc3ccccc3)ccc12,,8.91 µM (active)
CC1(C)CC(=O)C=C(NCCCNC2CCCCC2)C1,-17.7% (inactive),
O=C(NNC(=O)C(O)c1ccccc1)NC1CCCCC1 (stereo not given),20.3% (inactive),
CCOC(=O)c1cc(OC(=O)c2ccccc2Cl)n(-c2ccccc2)n1,-17.4% (inactive),
Cc1ccc(CN2CCc3nc(N4CCN(C)CC4)ncc3C2)cc1,-2.9% (inactive),
Cc1ccc(C)c(N2CCN(C(=O)CCc3c(C)nc4c(c3C)c(=O)n(C)c(=O)n4C)CC2)c1,-24.3% (inactive),
COc1ccc(OC)c(CCNC(=O)CCCn2c(=O)c3cccn3c3cccnc32)c1,-4.81% (inactive),
CCOc1ccc(CNC(=O)c2ccc(CS(=O)c3ccccc3)o2)cc1 (stereo not given),-1.57% (inactive),
Cc1ccc(Cn2c(=O)n(CCCC(=O)NCc3ccccc3Cl)c(=O)c3ccccc32)cc1,3.91% (inactive),

SMILES,"activity, negative = inhibition",Potency
Cc1ccc(-n2c(SCC(=O)N/N=C/C=C/c3ccccc3[N+](=O)[O-])nc3ccccc3c2=O)cc1,-13.8% (inactive),
CCCOc1ccc(C(=O)C(CCC(CNCC)C(=O)c2ccc(OCCC)cc2)CNCC)cc1 (stereo not given),,3.16 µM (active)
CCOc1ccc(NC(=S)N2CCCCCC2)cc1,14.3% (inactive),
Cc1cccc(C)c1-n1ncc(C(=O)NCCCN2CCCCC2)c1C1CCN(C(=O)OC(C)(C)C)CC1,-1.79% (inactive),
Cc1cc(C)nc(SC(C)C(=O)N/N=C/c2cccs2)n1 (stereo not given),4.28% (inactive),
O=[N+]([O-])c1cc(S(=O)(=O)N2CCCC2)ccc1NN=C1CCCC1,-8.61% (inactive),
COc1ccc(C2=NC(c3ccncc3)=Nc3ccc(Br)cc3N2)cc1,-2.9% (inactive),
CC(=O)c1ccc(NS(=O)(=O)c2ccc(-c3cc(C)no3)s2)cc1,0% (inactive),
CCCNC(=O)C1CCN(c2nc3ccc(C)cc3[nH]2)CC1,-3.16% (inactive),
CCc1nccn1S(=O)(=O)c1cc(Br)ccc1Br,3.54% (inactive),
Cc1ccc(CCNC(=O)c2ccc(CS(=O)(=O)Cc3cccc(C)c3)o2)cc1,-36% (inactive),
O=C(CSc1cccc2cccnc12)N/N=C/c1cccnc1,,4.47 µM (active)
Cc1cccc(C)c1NC(=O)CN1CCN(c2ccc(F)cc2)CC1,-22.8% (inactive),
CCOc1ccc(OCCSc2nc3ccccc3n2CC(=O)O)cc1,6.92% (inactive),
Cc1onc(-c2ccc(F)cc2F)c1C(=O)Nc1cccc(C(F)(F)F)c1,,12.6 µM (active)
COc1ccc(CN2CCC(=O)c3ccccc3S2(=O)=O)cc1,-1.44% (inactive),
O=C(CC1Oc2ccc(Cl)cc2NC1=O)NCc1ccccc1 (stereo not given),-15.2% (inactive),
Cc1ccc(-c2noc(-c3nnn(-c4cccc(C(F)(F)F)c4)c3N)n2)cc1,9.38% (inactive),
Cc1ccc(N2CC(NC(=O)Cc3cccs3)CC2=O)cc1 (stereo not given),-7.03% (inactive),
O=C(CSc1c2c(nc3ccc(Cl)cc13)CCCC2)NCc1ccco1,-0.373% (inactive),
Cc1c(C)n(Cc2ccc(Cl)cc2)c2ccc(C(=O)N3CCN(c4ccccc4F)CC3)cc12,0% (inactive),
COC(=O)c1ccc(NC(=O)c2cccc3c2C(=O)N(C2CCCCC2)C3)cc1,6.39% (inactive),
COc1ccc(NC(=O)C2CCCN(S(=O)(=O)c3c(C)[nH]c(=O)[nH]c3=O)C2)c(OC)c1 (stereo not given),-24.4% (inactive),
COc1cc(C(=O)N2CCN(c3ccc(Nc4ccc(C)cc4)nn3)CC2)cc(OC)c1OC,-7.49% (inactive),
Cc1cc(=O)oc2cc(OCC(=O)N3CCN(c4ccc(F)cc4)CC3)c(Cl)cc12,5.48% (inactive),
